The text below walks through data of PubChem BioAssay (NCI).

Holding throughout (test): NCI-60 one-dose screen, 48 h (100 = growth as untreated, 0 = no growth, -100 = all killed)
For one test, the system named is DU-145 prostate. Particulars: 10 µM unless noted.
In another test the test system is K-562 leukemia. The settings on record: 10 µM unless noted.
In a further test the test system is MALME-3M melanoma. Particulars: 10 µM unless noted.
In the next test the test system is RXF 393 renal. The settings on record: 10 µM unless noted.
In another test the test system is SF-268 CNS. The settings on record: 10 µM unless noted.
The test system of another test is SF-295 CNS. Particulars: 10 µM unless noted.
The next test relates to SF-539 CNS. Particulars: 10 µM unless noted.
A further test deals with UACC-257 melanoma. Particulars: 10 µM unless noted.
In the next test the test system is M14 melanoma. Particulars: 10 µM unless noted.
The test system of another test is HCT-15 colon. The settings on record: 10 µM unless noted.
The next test has as its system SNB-75 CNS. The settings on record: 10 µM unless noted.
A further test has as its system SNB-19 CNS. The settings on record: 10 µM unless noted.
Another test has as its system U251 CNS. Particulars: 10 µM unless noted.
A further test concerns PC-3 prostate. The settings on record: 10 µM unless noted.
The test system of the next test is SK-MEL-5 melanoma. The settings on record: 10 µM unless noted.
The next test deals with UACC-62 melanoma. Particulars: 10 µM unless noted.
Another test relates to SK-MEL-28 melanoma. Particulars: 10 µM unless noted.
Another test relates to HT29 colon. Particulars: 10 µM unless noted.
Another test deals with MDA-MB-231 breast. The settings on record: 10 µM unless noted.
The subject of a further test is LOX IMVI melanoma. Particulars: 10 µM.

About 83,000 compounds went through this panel and 20% of them were active in at least one assay; those are over-represented in the sample as a whole.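 Growth was measured after 48 h exposure to one concentration of compound in 96-well plates. Values under 10 count as active.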 A number with no mark means an inactive call. Calls of active or inactive are those of the source.

For the compound `CN1CCc2c(sc3ncnc(N/N=C/c4ccc(Cl)cc4Cl)c23)C1`, the growth with DU-145 prostate was 36.1%; with K-562 leukemia it was -21.5% (active); with MALME-3M melanoma, -62.4% (active); in the test with RXF 393 renal, -41.8% (active); in the test on SF-268 CNS, 35.8%; with SF-295 CNS, 32.4%. The growth was -94.6% (active) in the test on SF-539 CNS; -12.3% (active) in the test on UACC-257 melanoma; -81.4% (active) in the test on M14 melanoma; 10.2% in the test on HCT-15 colon; -50.4% (active) with SNB-75 CNS; 26.8% in the test with SNB-19 CNS. The growth in the test on U251 CNS is 2.63% (active); in the test on PC-3 prostate it was 25.3%; with SK-MEL-5 melanoma, -89.2% (active); with UACC-62 melanoma, -79.9% (active); in the test with SK-MEL-28 melanoma, -33.1% (active).

In the case of `COc1ccc(NC(=O)c2sc3nc(C(C)C)ccc3c2N)cc1`, the growth was 78.9% with DU-145 prostate; 50% in the test with K-562 leukemia; 83.4% in the test on MALME-3M melanoma; 89.2% with RXF 393 renal; 99.7% with SF-268 CNS; 72.3% in the test on SF-295 CNS. Moreover, the growth was 84.1% with SF-539 CNS; 88.7% in the test on UACC-257 melanoma; 93.4% in the test on M14 melanoma; 69.5% in the test with HCT-15 colon; 73.6% with HT29 colon; 104% in the test with SNB-75 CNS. For the same compound, the growth in the test on SNB-19 CNS is 91.4%; in the test on U251 CNS it was 84.6%; in the test with PC-3 prostate, 71.7%; in the test on SK-MEL-5 melanoma it was 44.6%; in the test with UACC-62 melanoma, 85.6%; with SK-MEL-28 melanoma it was 94%.

On to `O=C(/C=C/c1ccc(-c2ccccc2)cc1)c1nc2ccccc2n1Cc1ccc(Br)cc1`, for which the growth was 80.5% in the test with DU-145 prostate; 36% in the test on K-562 leukemia; 44% with MALME-3M melanoma; 35.3% in the test on RXF 393 renal; 62.9% with SF-268 CNS; 21.9% in the test on SF-295 CNS. In addition, the growth in the test with SF-539 CNS is 17.7%; with UACC-257 melanoma it was 67.4%; with M14 melanoma, 74%; with HCT-15 colon, 37.3%; in the test on SNB-75 CNS, 56.8%; in the test on SNB-19 CNS, 57.8%. Also, the growth was 27.4% in the test on U251 CNS; 48.2% in the test with PC-3 prostate; 72.2% with SK-MEL-5 melanoma; 50.2% in the test with UACC-62 melanoma; 58.5% in the test on SK-MEL-28 melanoma.

Consider `CC(C)CCNC(=O)N/C(N)=N/c1nc2ccccc2s1`, for which the growth with DU-145 prostate is 66.4%; in the test on K-562 leukemia, 28.7%; in the test on MALME-3M melanoma, 77.1%; in the test with RXF 393 renal, 74.7%; in the test on SF-268 CNS, 72%; with SF-295 CNS it was 45.3%. Moreover, the growth with SF-539 CNS was 56.8%; with UACC-257 melanoma it was 35.5%; in the test with M14 melanoma, 79.6%; with HCT-15 colon, 48.4%; in the test with HT29 colon it was 68.8%; with SNB-19 CNS, 58.4%. Also, the growth was 67.4% with U251 CNS; 62.6% in the test on PC-3 prostate; 15.8% in the test on SK-MEL-5 melanoma; 59.2% with UACC-62 melanoma; 81.3% in the test on SK-MEL-28 melanoma.

`Cc1ccc2c(N)c(C(=O)Nc3ccc(-c4ccccc4)cc3)sc2n1`: the growth in the test with DU-145 prostate is 88.4%; in the test on K-562 leukemia, 36.9%; in the test on MALME-3M melanoma it was 65.5%; with RXF 393 renal, 30.5%; in the test with SF-268 CNS it was 101%; in the test with SF-295 CNS it was 45.6%. Besides, the growth with SF-539 CNS was 67.7%; in the test on UACC-257 melanoma, 61%; with M14 melanoma, 73.2%; in the test with HCT-15 colon it was 58.7%; in the test on HT29 colon it was 84.3%; in the test with SNB-19 CNS it was 63.5%. Further, the growth was 85.2% in the test on U251 CNS; 68.5% in the test with PC-3 prostate; 20.3% in the test on SK-MEL-5 melanoma; 72.2% in the test with UACC-62 melanoma; 85.1% with SK-MEL-28 melanoma.

Take `COc1cc(OC)cc(C(=O)Nc2cccc(-c3cn(-c4ccc(S(N)(=O)=O)cc4)nn3)c2)c1`: the growth with DU-145 prostate is 97.2%; in the test with MALME-3M melanoma it was 79.9%; with MDA-MB-231 breast, 67.5%; in the test with RXF 393 renal, 57.5%; in the test with SF-268 CNS it was 50.3%; in the test on SF-295 CNS, 63%. In addition, the growth in the test with SF-539 CNS was 60.3%; in the test with UACC-257 melanoma, 101%; in the test on M14 melanoma it was 91.3%; in the test on HCT-15 colon it was 92.2%; with HT29 colon, 114%; in the test with SNB-75 CNS it was 51.7%. In addition, the growth in the test with SNB-19 CNS was 17.8%; with U251 CNS, 32.2%; in the test with PC-3 prostate, 91.4%; with UACC-62 melanoma it was 80.4%; in the test with LOX IMVI melanoma, 69.3%; with SK-MEL-28 melanoma, 81.1%.

With `C[C@H]1CN(C(=O)c2ccc3c(NNC(=O)c4ccncn4)nc4cc(F)c(F)cc4n23)CCN1`, the growth in the test with DU-145 prostate is 41.3%; in the test on MALME-3M melanoma, 33.6%; with MDA-MB-231 breast, 45.7%; with RXF 393 renal it was 52.9%; with SF-268 CNS it was 27.4%; in the test on SF-295 CNS it was 12.4%. Moreover, the growth is 8.55% (active) in the test on SF-539 CNS; 22.3% in the test with UACC-257 melanoma; -24.8% (active) in the test on M14 melanoma; 28.4% in the test with HCT-15 colon; 36.6% with HT29 colon; 65.3% with SNB-75 CNS. Further, the growth is 30.1% in the test with SNB-19 CNS; 15.5% in the test on U251 CNS; 38.7% in the test with PC-3 prostate; 6.69% (active) with UACC-62 melanoma; 12.4% with LOX IMVI melanoma; 31.1% in the test on SK-MEL-28 melanoma.

With `O=C(N/N=C/c1ccc(-c2ccc(O)cc2)o1)c1[nH]c2ccc(Br)cc2c1-c1ccccc1`, the growth with DU-145 prostate was 0.567% (active); with K-562 leukemia, 1.64% (active); in the test with MALME-3M melanoma, -26.8% (active); in the test on RXF 393 renal, -10% (active); in the test with SF-268 CNS, 12.7%; in the test on SF-295 CNS, -68.7% (active). Besides, the growth is -59.2% (active) with SF-539 CNS; 27.4% in the test with UACC-257 melanoma; 18.1% in the test on M14 melanoma; 2.62% (active) in the test on HCT-15 colon; -2.73% (active) in the test on SNB-75 CNS; 10.3% with SNB-19 CNS. For the same compound, the growth was -29.2% (active) with U251 CNS; -6.14% (active) in the test on PC-3 prostate; -82.9% (active) with SK-MEL-5 melanoma; -14.9% (active) in the test on UACC-62 melanoma; -27% (active) in the test with SK-MEL-28 melanoma.

For the compound `CN1CCN(c2ccc3c(c2)nc(NNC(=O)c2cnccn2)c2cccn23)CC1`, the growth in the test with DU-145 prostate was -9.7% (active); with MALME-3M melanoma, -24.5% (active); in the test with MDA-MB-231 breast, -35.1% (active); with RXF 393 renal, -65.1% (active); in the test with SF-268 CNS it was 10.6%; with SF-295 CNS, -81.3% (active). The growth with SF-539 CNS was -41.3% (active); with UACC-257 melanoma, -48.6% (active); with M14 melanoma, -78.1% (active); in the test on HCT-15 colon, -51% (active); with HT29 colon, 6.95% (active); with SNB-75 CNS it was 28.7%. Further, the growth is 20% with SNB-19 CNS; -19.1% (active) with U251 CNS; 11.7% with PC-3 prostate; -17.9% (active) in the test on UACC-62 melanoma; -43.8% (active) with LOX IMVI melanoma; -15% (active) in the test with SK-MEL-28 melanoma.
